High-throughput results: PubChem, National Center for Advancing Translational Sciences (NCATS)
CHX counter = counter-screen for Shiga toxin inhibitors: cycloheximide protein synthesis inhibition; max response, %; 12% of 300,000 active; cell reporter, cycloheximide protein synthesis inhibition counterscreen; in the data active = max response mostly above about 13%, no sharp cut-off; inactive = mostly below about 14%; note: read at 38.3 µM for the half of the compounds with a filed dose; 0% is about no effect
NS1 function inh = blocks influenza NS1 protein function; Potency, µM (titrated, usually from 46.1 µM), without a hit: at the top dose activity, positive = more growth; 0.4% of 270,000 active; AID 2326; note: potency is the fitted concentration of half-maximal effect; actives are rising curves; nearly all actives have a fitted effect of over 50% in size
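OD600 was taken as the measure of yeast growth restored by compound in an NS1-expressing S. cerevisiae strain. Cells had been washed out of glucose medium and diluted 1:100 into galactose -URA medium, pH 6.0.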
SARS PLP yeast = SARS-CoV PLP inhibition in yeast; S. cerevisiae expressing SARS-CoV PLpro, growth rescue; Potency, µM (doses to about 32.9 µM), without a hit: at the top dose activity, positive = growth rescue, actives largely listed as activators; 0.19% of 330,000 active; AID 485353; note: potency is the fitted concentration of half-maximal effect; 0% is about no effect; nearly all actives have a fitted effect of over 55% in size
Shiga toxin inh = Shiga toxin inhibition. Vero cells, Shiga toxin protein synthesis inhibition reporter. inhibition, % at 38.7 µM. 9.2% of 290,000 active. AID 2315; in the data active = inhibition mostly above about 28%, no sharp cut-off; inactive = mostly below about 43%; note: 0% is about no effect
* = called active by the depositor; ? = inconclusive; / = no result given. The list is not random: actives were taken first. Their share in the collection is about 12%. Unless noted, calls come from the whole dose curve.

SMILES	CHX counter	NS1 function inh	SARS PLP yeast	Shiga toxin inh
COc1cccc(C(=O)/C=C/Nc2ccc(NC(C)=O)cc2)c1	42*	-19%	-1%	60
CCOc1ccc2nc(NC(=O)c3ccoc3C)sc2c1	24*	-47%	-16%	42
COCC(=O)N(C)C[C@H]1N[C@@](C)(C(=O)OC)[C@H]2C(=O)N(C)C(=O)[C@@H]12	/	/	2%	/
Cn1c(C(=O)NC2CCCCC2)cc2c(=O)n3ccccc3nc21	23*	-9%	-8%	21
Cc1ccn(CC(=O)N2CCCC(C(=O)c3cccc4ccccc34)C2)n1 (centres undefined)	2	-2%	0%	1
Cc1cc(=O)n(-c2ccc3ccccc3n2)[nH]1	47*	-56%	?	51*
Cc1cccc(NC(=O)C(C)C(=O)c2ccccc2)c1 (centres undefined)	-1	1%	?	-7
COc1ccc(/C=C/C(=O)Nc2cccc(S(=O)(=O)N3CCOCC3)c2)cc1OC	/	/	1%	/
Cc1ccc(C(C)n2cc(C(=O)NCc3ccccn3)nn2)cc1 (centres undefined)	-2	/	1%	-7
CCOc1ccc(N/C=C/C(=O)c2ccc3ccccc3c2)c([N+](=O)[O-])c1	15	4%	6%	34
COc1cc(OC)c(OC)cc1/C=C1\CCC(C2CCCC2)C1=O (centres undefined)	-1	/	-6%	-1
C/C(=N\N(C)C)C1=C(O)c2ccccc2C1=O	29*	-19%	4%	89*
O=C(CSc1nc(-c2ccccc2)ns1)N1CCOCC1	39*	/	2%	91*
CSc1ccccc1-c1nnc(-c2ccc(C)cc2)o1	39*	-40%	-4%	143*
CN(C(=O)CCS(=O)(=O)c1ccc2c(c1)oc(=O)n2C)C1CCCCC1	-5	10%	0%	-18
O=c1cc(COc2ccc(Cl)c(Cl)c2)nc2sccn12	20*	1%	-2%	6
O=[N+]([O-])c1cccc(S(=O)(=O)Nc2ccc(S(=O)(=O)NCC3CCCO3)cc2)c1 (centres undefined)	-2	-7%	13%	-8
CCc1nc(Nc2ccccc2)c2oc3ccccc3c2n1	17	-61%	-10%	4
Cc1ccc(C(=O)N(C)CC(=O)Nc2ccc(N3CCOCC3)cc2)s1	/	/	-1%	/
C/C(CC(=O)Nc1ccccn1)=N\NC(=O)Cc1cccc2ccccc12	0	16%	-2%	-1
O=C(CCNC(=O)c1ccc(Br)cc1)Nc1nc2ccccc2[nH]1	/	/	-5%	/
Cc1[nH]c(C)c(S(=O)(=O)Nc2cccc(Cl)c2C)c1C(=O)N1CCCC1	-2	1%	0%	-5
CCN(CC)C(=O)c1csc(Nc2ccc(C)cc2)n1	20*	-149%	-30%	49*
O=C(Nc1ccccc1OC(F)F)c1ccc(F)cc1	8	0%	-6%	12
O=C1/C(=C/c2ccc(O)c(O)c2)Oc2ccccc21	35*	/	/	77*
SMILES	CHX counter	NS1 function inh	SARS PLP yeast	Shiga toxin inh
CCC(=O)NCCc1nc2cc(NC(=O)c3ccc(OC)cc3)ccc2n1C	25*	3%	0%	52
CCOC(=O)c1oc2nc3c(cc2c1N)COC(C)(C)C3	20*	3%	-1%	82*
CCc1ccc(Nc2n[n+](-c3ccccc3)c(-c3ccc(N(CC)CC)cc3)s2)cc1	35*	5%	-6%	51*
COc1ccc(NC(=O)CCSCCC(=O)Nc2ccc(OC)cc2OC)c(OC)c1	-1	15%	-2%	-3
CC(=O)c1cccc(NC(=S)NNC(=O)c2ccco2)c1	21*	6%	-1%	33
O=C(Cn1nnc(-c2cccs2)n1)NCc1ccco1	12*	1%	2%	51*
O=C(c1ccc(S(=O)(=O)Nc2cccc(C(F)(F)F)c2)cc1)N1CCN(c2ccccc2O)CC1	/	/	-1%	/
Clc1ccc2nc(-c3ccc(Cl)nc3)[nH]c2c1	24*	-51%	-4%	53*
O=c1c2nccnc2[nH]c(=S)n1Cc1ccccc1Cl	-6	/	0%	-12
O=C(NCCCN1CCCCC1)c1ccc(CS(=O)c2ccc(F)cc2)o1 (centres undefined)	-2	-6%	3%	-4
Cc1occc1C(=O)Nc1cc(C(F)(F)F)ccc1Cl	2	-40%	-4%	-18
Fc1ccc(NC(=S)Nc2cc(-c3ccccc3)[nH]n2)cc1Cl	12	1%	-3%	29
Cc1ccc(OCC(O)CN2CCN(Cc3ccc4c(c3)OCO4)CC2)c(C)c1 (centres undefined)	-3	-11%	-1%	-16
CC1CCCCN1C(=O)CN(C)S(=O)(=O)c1cccc2nsnc12 (centres undefined)	3	-9%	-3%	1
Cc1ccc(OCc2cc(C(=O)N(C)Cc3cnc4ccccn34)no2)cc1C	20*	8%	-2%	33
O=C(CCN1C(=O)c2cccc([N+](=O)[O-])c2C1=O)NC1CCCCCC1	/	/	4%	/
COc1ccc([N+](=O)[O-])cc1NC(=O)C(C)OC(=O)/C=C/c1ccco1 (centres undefined)	17*	0%	15%	36*
O=C1c2cc(O)c(O)cc2S(=O)(=O)C1c1ccccc1 (centres undefined)	/	/	-3%	/
CCCC(=O)NC(=S)NNC(=O)c1ccc([N+](=O)[O-])cc1	-3	-26%	-4%	-13
COc1ccc(-c2cc(C(=O)Nc3cccc(S(=O)(=O)NCc4ccco4)c3)c3ccccc3n2)cc1OC	21*	21%	1%	41
CCc1ccc(C(C(=O)NC2CCCC2)N(Cc2cccnc2)C(=O)c2csnn2)cc1 (centres undefined)	-3	-21%	1%	2
CCc1ccc(N=c2c([N+](=O)[O-])nn(-c3ccc4c(c3)OCCO4)n2O)cc1	34*	/	2%	46*
Cn1c(CNc2ccc(O)cc2)nc2ccccc21	19*	5%	6%	75*
COc1cc(/C=C/C(=O)N(C)CC(=O)Nc2ccccc2Br)cc2c1OCCO2	/	/	-4%	/
Cc1cccc(C)c1N/C=C/c1onc(C)c1[N+](=O)[O-]	0	-1%	/	-7
SMILES	CHX counter	NS1 function inh	SARS PLP yeast	Shiga toxin inh
COc1ccc(CNC(=O)C2CC(c3ccc(F)cc3)=NO2)cc1 (centres undefined)	-4	2%	6%	-14
CCOc1ccc(NC(=O)COc2ccccc2)c([N+](=O)[O-])c1	28*	/	-1%	82*
CC(C)c1ccc(CN(C)CC(O)c2ccccc2)cc1 (centres undefined)	8	-1%	-1%	13
O=C(Cc1ccccc1)N1CCC(c2ccccc2)C1 (centres undefined)	28*	-1%	-1%	80*
Cn1c(-c2ccccc2)cc2ccccc21	7	2%	-2%	2
C[C@H](CO)N1C[C@H](C)[C@@H](CN(C)Cc2ccc3c(c2)OCO3)Oc2c(NS(C)(=O)=O)cccc2C1=O	/	/	-1%	/
COc1ccc(N=Nc2n(C)c3ccccc3[n+]2C)cc1	-2	-81%	-3%	-19
OC[C@@H]1O[C@@H](O)[C@H](N=Cc2ccc3c(c2)OCO3)[C@@H](O)[C@@H]1O	/	1%	/	/
Cc1cc(OCC(=O)N[C@@H](Cc2ccccc2)C(=O)O)c2c3c(c(=O)oc2c1)CCC3	-2	?	5%	-5
O=C(CSc1nc2ccccc2o1)Nc1ccc(N2CCOCC2)cc1	47*	-5%	-6%	62*
O=C1C(Cl)=C(N2CCN(c3ccccc3[N+](=O)[O-])CC2)C(=O)c2ccccc21	-4	1%	-11%	13
COC(C(=O)N/N=C(\C)c1ccc(O)cc1)c1ccccc1 (centres undefined)	-1	10%	5%	-4
CCN1C(=NCc2cc(OC)c(OC)c(OC)c2)N[C@@H](c2cccc(F)c2)C(C(=O)OC)=C1C	-2	2%	8%	10
[O-]/[N+](=C\C=C\c1ccccc1)c1ccccc1	50*	-10%	-3%	133*
CCOC(=O)c1cnc(-c2ccccc2O)nc1Cl	36*	/	0%	70*
